Assay results: PubChem BioAssay
The source made the active and inactive calls.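 How the source made its calls, unless noted: active means inhibition of the reporter signal at or above 50%; inactive means inhibition below 50%.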

Columns and labels:
[1] = inhibitors of TNFa-induced NFkB p65 translocation, primary screen, imaging, HUVEC, MLSMR starter and 10KST1 sets (AID 438;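 active means inhibition above 20% together with a positive visual image hit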;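 further: compound added about 3h40 before a 20 min TNFalpha stimulation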;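 on inhibition: signal is the nuclear over cytoplasmic p65 intensity ratio per well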); settings: HUVEC TNFa-induced p65 nuclear translocation; cell count: measured here: nuclei count (cytotoxicity indicator), at 2.08 µM; inhibition: at 2 µM, stronger effect = higher value, 0% TNFa-plus-vehicle, 100% no-TNFa wells
[2] = inhibitors of mutant huntingtin aggregation, primary screen, imaging, exon1htt(103Q)mCFP cells, high-content imaging (AID 483;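 active means visual image review flags a hit and inhibition of aggregation exceeds 20%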;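 further: compound exposure lasted 3 days before fixation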;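 on nuclei count: percent of the per-plate median nuclei count of sample wells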); settings: exon1htt(103Q)mCFP cell line, aggregate imaging, at 2 µM; inhibition of aggregation: stronger effect = higher value; nuclei count: measured here: cell count, toxicity
[3] = inhibitors of E-selectin induction by TNFa, primary screen, imaging, HUVEC, immunofluorescence, MLSMR starter and 10KST1 sets (AID 487;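 active means visually confirmed hit in the image check and inhibition above 20%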;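 on inhibition: signal is fraction of cell area covered by stained E-selectin grains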;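 on nuclei count: 100% = median nuclei count of all wells on the same plate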); settings: HUVEC TNFalpha-induced E-selectin immunofluorescence imaging, at 2 µM; inhibition: stronger effect = higher value; nuclei count: measured here: cell number, toxicity
[4] = molecular target: Voltage-gated potassium channel subunit beta-2 (Rattus norvegicus) (UniProt P62483); test: KvBeta enzyme negative modulators, primary screen, biochemical, NADPH fluorescence (AID 622;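 active means fluorescence slope higher than the sample average by over 3 SD, cut at about -0.22 in these data, passing the limit was not always enough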;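 further: slope of raw intensity against log time taken from 70 to 1610 s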); settings: recombinant KvBeta, 4-cyanobenzaldehyde reduction, at 10 µM, stronger effect = higher value
[5] = molecular target: Voltage-gated potassium channel subunit beta-2 (Rattus norvegicus) (UniProt P62483); test: KvBeta positive modulators, primary screen, biochemical, NADPH fluorescence (AID 623;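 active means NADPH fluorescence slope more negative than the mean of all samples by about 3 SD, 99.7% confidence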;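 further: fluorescence intensity change per second fitted from 20 to 320 s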); settings: Recombinant KvBeta, NADPH fluorescence decrease slope, 10 min; at 10 µM; stronger effect = lower value
[6] = molecular target: Alpha-2C adrenergic receptor (Homo sapiens) (UniProt P18825); test: modulators of alpha2C/GIRK thallium flux, primary screen, cell-based, HEK293 alpha2C/GIRK1/2 (AID 624;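 active means fluorescence slope after compound addition differing from the mean of all screened samples at 99.7% confidence, in either direction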;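 further: slope of fluorescence ratio to pre-addition baseline per second over 15 to 24 s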); settings: thallium flux BTC fluorescence, at 10 µM, actives lie on both sides
[7] = inhibitors of Sendai virus-induced IRF3 signaling, primary screen, TLR/RLR signaling modifier project, cell-based, Sendai virus stimulus, luciferase, 10K MLSCN set (AID 602276;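 active means inhibition at or above 50% at 10 µM; inactive means inhibition below 50%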;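 further: firefly luciferase from ISG56 promoter only with Renilla not read in this screen; 0% = Sendai virus plus DMSO and 100% = medium plus DMSO without virus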); settings: HEK293 RL24 IRF3 luciferase reporter, at 10 µM, stronger effect = higher value
[8] = inhibitors of poly I:C-induced TLR3 signaling, primary screen, cell-based, poly I:C stimulus, luciferase, 10K MLSCN set (AID 602277); settings: HEK293-TLR3 RL24 IRF3 luciferase reporter, at 10 µM, stronger effect = higher value

Chain of Voltage-gated potassium channel subunit beta-2 (Rattus norvegicus) (P62483 whole entry, looked up): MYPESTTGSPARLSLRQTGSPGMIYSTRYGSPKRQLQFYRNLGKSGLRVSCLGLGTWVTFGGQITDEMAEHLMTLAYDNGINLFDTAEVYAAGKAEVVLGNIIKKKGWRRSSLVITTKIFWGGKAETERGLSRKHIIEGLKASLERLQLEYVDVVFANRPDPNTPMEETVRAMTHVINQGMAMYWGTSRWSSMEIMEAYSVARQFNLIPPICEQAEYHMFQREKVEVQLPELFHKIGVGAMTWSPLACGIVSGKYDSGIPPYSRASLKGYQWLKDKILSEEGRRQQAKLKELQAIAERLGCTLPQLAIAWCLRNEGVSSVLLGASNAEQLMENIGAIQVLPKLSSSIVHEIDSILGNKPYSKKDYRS
Chain of Alpha-2C adrenergic receptor (Homo sapiens) (P18825 whole entry, looked up): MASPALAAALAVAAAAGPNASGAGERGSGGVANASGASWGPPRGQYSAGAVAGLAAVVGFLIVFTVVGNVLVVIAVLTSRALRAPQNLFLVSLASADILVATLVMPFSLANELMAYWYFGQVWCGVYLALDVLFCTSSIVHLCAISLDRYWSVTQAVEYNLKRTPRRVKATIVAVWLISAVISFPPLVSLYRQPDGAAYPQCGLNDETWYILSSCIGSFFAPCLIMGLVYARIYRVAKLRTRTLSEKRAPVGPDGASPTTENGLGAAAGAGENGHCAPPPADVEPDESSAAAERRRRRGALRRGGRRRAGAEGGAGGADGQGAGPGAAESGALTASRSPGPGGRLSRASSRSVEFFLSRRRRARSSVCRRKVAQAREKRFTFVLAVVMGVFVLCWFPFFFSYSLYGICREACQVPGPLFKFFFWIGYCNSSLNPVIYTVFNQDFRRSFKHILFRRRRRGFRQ

Compound	cell count [1]	inhibition [1]	inhibition of aggregation [2]	nuclei count [2]	inhibition [3]	nuclei count [3]	fluorescence slope [4]	NADPH fluorescence slope [5]	slope [6]	inhibition [7]	inhibition [8]
COC(=O)CCC(NC(=O)c1cc(-c2ccc3c(c2)OCCO3)oc1C)C(=O)OC (stereo not drawn)	320	20% (active)	0.3% (inactive)	104%	13.3% (inactive)	104%	-0.48 (inactive)	-3e-05 (inactive)	0.00476 (inactive)	-2.55% (inactive)	-6.77% (inactive)
COc1ccc(C2C(C(C)=O)=C(C)N=c3s/c(=C/c4ccc5c(c4)OCO5)c(=O)n32)cc1 (stereo not drawn)	437	-7.3% (inactive)	-44.9% (inactive)	116%	-0.5% (inactive)	116%	-0.528 (inactive)	-5.5e-05 (inactive)	0.00398 (inactive)	10.2% (inactive)	23.9% (inactive)
CCOC(=O)c1sc(NC(=O)c2c(C)nn(Cc3ccccc3)c2C)cc1C	395	-7.8% (inactive)	42.3% (active)	60%	-20.6% (inactive)	106%	-0.448 (inactive)	-0.000126 (inactive)	0.00542 (inactive)	-9.51% (inactive)	-3.87% (inactive)
O=C(Cc1c(F)cccc1Cl)Nc1ccncc1	285	4.3% (inactive)	1% (inactive)	104%	-34.2% (inactive)	124%	-0.334 (inactive)	2.5e-05 (inactive)	0.00621 (inactive)	12.9% (inactive)	11.9% (inactive)
CSc1nc2ccc(S(=O)(=O)N3CCOCC3)cc2s1	328	-2.2% (inactive)	28.3% (inactive)	95.2%	-22% (inactive)	129%	-0.415 (inactive)	-6.4e-05 (inactive)	0.00411 (inactive)	17.9% (inactive)	15.4% (inactive)
CC1Cc2ccccc2N1C(=O)CSc1nc2ccccc2n1CC(=O)N1CCOCC1 (stereo not drawn)	468	-0.5% (inactive)	6.9% (inactive)	111%	-68.5% (inactive)	110%	-0.523 (inactive)	-0.000178 (inactive)	0.00303 (inactive)	15.4% (inactive)	2% (inactive)
COC(=O)[C@H](CCSC)NC(=O)Nc1cc(C)ccc1C	476	-7.4% (inactive)	7.6% (inactive)	90.6%	-5.7% (inactive)	86.5%	-0.616 (inactive)	-3.2e-05 (inactive)	0.00712 (inactive)	11.7% (inactive)	31% (inactive)
O=C(NCc1ccc2c(c1)OCO2)C1CCCN(S(=O)(=O)c2cccc3cccnc23)C1 (stereo not drawn)	741	-8% (inactive)	20.4% (inactive)	125%	-40.6% (inactive)	104%	-0.527 (inactive)	-6.1e-05 (inactive)	0.00698 (inactive)	15.2% (inactive)	40.4% (inactive)
CC(=O)Nc1cc(NC(C)=O)cc(C(=O)OCC(=O)N2CC(C)OC(C)C2)c1 (stereo not drawn)	492	-3.9% (inactive)	22.1% (inactive)	104%	6.9% (inactive)	109%	-0.299 (inactive)	-4.8e-05 (inactive)	0.00487 (inactive)	6% (inactive)	8.11% (inactive)
CCC(C)(C)NC(=O)CN(C(=O)c1snc(C(N)=O)c1N)c1ccc2c(c1)OCO2	688	-7.3% (inactive)	0.7% (inactive)	103%	-39.8% (inactive)	120%	-0.517 (inactive)	3.3e-05 (inactive)	0.00589 (inactive)	13.1% (inactive)	14.6% (inactive)
Cc1ccc(N(Cc2ccco2)C(=O)c2cccc(S(=O)(=O)N(C)C)c2)cc1	357	2.1% (inactive)	25.6% (inactive)	103%	66% (inactive)	97.5%	-0.393 (inactive)	-4.3e-06 (inactive)	0.0037 (inactive)	0.154% (inactive)	14.9% (inactive)
CC1=C(C(=O)N2CCOCC2)C(c2ccsc2)C2=C(CCCC2=O)N1 (stereo not drawn)	326	-25.2% (inactive)	2.7% (inactive)	99.6%	-11.7% (inactive)	110%	-0.408 (inactive)	-4.5e-05 (inactive)	0.00554 (inactive)	19.4% (inactive)	20.8% (inactive)
Cc1sc2ncnc(SCC(=O)N3CCCC3)c2c1C	369	3.5% (inactive)	-6.6% (inactive)	112%	-32.3% (inactive)	108%	-0.433 (inactive)	-0.000107 (inactive)	0.00701 (inactive)	8.17% (inactive)	6.41% (inactive)
CC1Cc2ccccc2N1C(=O)c1cccnc1 (stereo not drawn)	254	-1% (inactive)	-30.3% (inactive)	106%	-64.3% (inactive)	103%	-0.422 (inactive)	-8.5e-05 (inactive)	0.00616 (inactive)	14.1% (inactive)	25.5% (inactive)
CCCCOCCCNC(=O)COc1ccccc1	360	-3.4% (inactive)	-12.1% (inactive)	113%	-3.5% (inactive)	114%	-0.398 (inactive)	-6.8e-05 (inactive)	0.00485 (inactive)	17.8% (inactive)	29.4% (inactive)
O=C(CN(Cc1cccs1)C(=O)CNS(=O)(=O)c1ccccc1)NCc1ccco1	473	-4.2% (inactive)	-5% (inactive)	104%	-65.9% (inactive)	98.5%	-0.594 (inactive)	3.8e-05 (inactive)	0.00631 (inactive)	-8.34% (inactive)	-2.97% (inactive)
CN1C(=O)C(O)(CC(=O)c2ccc(F)cc2)c2cc(Br)ccc21 (stereo not drawn)	580	6% (inactive)	22.6% (inactive)	69.5%	16.6% (inactive)	97.6%	-0.436 (inactive)	-7.2e-05 (inactive)	0.0055 (inactive)	22.4% (inactive)	41.2% (inactive)
COc1cc(C2c3c(n[nH]c3C)C(=O)N2c2ccc(C)cc2)ccc1O (stereo not drawn)	335	-8.1% (inactive)	-6% (inactive)	86.3%	-34.1% (inactive)	112%	-0.586 (inactive)	-2.8e-05 (inactive)	0.00346 (inactive)	3.65% (inactive)	-2.36% (inactive)
COCCN(CCOC)C(=O)c1sc2nc(-c3ccccc3)cn2c1C	752	-10.7% (inactive)	-5.6% (inactive)	119%	-55.5% (inactive)	127%	-0.39 (inactive)	-9.4e-06 (inactive)	0.00336 (inactive)	9.08% (inactive)	7.03% (inactive)
Fc1cccc(Nc2ncnc3c2cnn3-c2ccccc2)c1	644	-3.3% (inactive)	0.4% (inactive)	109%	-51.7% (inactive)	127%	-0.57 (inactive)	4.4e-06 (inactive)	0.00538 (inactive)	-54.2% (inactive)	-148% (inactive)
CCN(CC)C(=O)Oc1ccc(NC(C)=O)cc1	383	2.1% (inactive)	1.1% (inactive)	99.8%	-27.3% (inactive)	102%	-0.431 (inactive)	-6.8e-05 (inactive)	0.00611 (inactive)	-1% (inactive)	23% (inactive)
O=C(CN1CCN(c2nc(-c3ccccc3)cs2)CC1)Nc1ccc2c(c1)OCO2	529	-11.3% (inactive)	-0.3% (inactive)	106%	-77.7% (inactive)	146%	-0.518 (inactive)	1.7e-05 (inactive)	0.00563 (inactive)	-2.24% (inactive)	-3.31% (inactive)
COc1ccc(CCn2c(-c3ccco3)nc3ccccc3c2=O)cc1OC	425	-0.6% (inactive)	2.8% (inactive)	107%	-99.5% (inactive)	120%	-0.402 (inactive)	-6.5e-05 (inactive)	0.00555 (inactive)	-9.43% (inactive)	-5.38% (inactive)
CCC(C(=O)Nc1ncccn1)(C(F)(F)F)C(F)(F)F	218	2% (inactive)	25.4% (inactive)	93.4%	-2.6% (inactive)	110%	-0.499 (inactive)	5.3e-05 (inactive)	0.00586 (inactive)	-24.5% (inactive)	-0.327% (inactive)
COC(=O)Cn1ncc2c(C)n(Cc3ccccc3)c(C)c2c1=O	732	-5.2% (inactive)	15.7% (inactive)	88.1%	-72.2% (inactive)	122%	-0.563 (inactive)	-2.4e-05 (inactive)	0.00743 (inactive)	-29.4% (inactive)	-89.1% (inactive)
O=C(Nc1ccc2c(c1)OCCO2)NC1CCCCC1	379	0.5% (inactive)	20.1% (inactive)	58.3%	-33.5% (inactive)	102%	-0.487 (inactive)	-1.2e-05 (inactive)	0.00607 (inactive)	-28.7% (inactive)	-68.9% (inactive)
CCCOC(=O)/C(C(N)=NCc1ccccc1)=C(\O)OCCC	488	4.4% (inactive)	-27.7% (inactive)	110%	-8.5% (inactive)	127%	-0.406 (inactive)	0.00015 (inactive)	0.00562 (inactive)	-11.7% (inactive)	-11.9% (inactive)
Cc1ccc(-c2nnc(SCC(=O)N3CC(C)CC(C)C3)o2)cc1C (stereo not drawn)	557	-1.6% (inactive)	1.6% (inactive)	32.1%	-32.7% (inactive)	120%	-0.527 (inactive)	-4.3e-05 (inactive)	0.00676 (inactive)	-0.246% (inactive)	9.23% (inactive)
